This passage reports Potency results from PubChem BioAssay AID686978 (National Center for Advancing Translational Sciences (NCATS), 2013).

Out of some 420,000 compounds screened, about 64,000 (15%) were called active. Inconclusive results (about 27%) are left out. Calls come from the whole dose curve; as a rule, active = well fitted inhibition curve with a large enough effect; inconclusive = small, poorly fitted or top-dose-only effect; inactive = flat fitted curve, though single readings scatter. The list is a sample of the results. Where a call stands in place of a potency, no number is given.
Potency is the fitted concentration of half-maximal effect.

The test in a line: qHTS for Inhibitors of human tyrosyl-DNA phosphodiesterase 1 (TDP1): qHTS in cells in absence of CPT. Note: nearly all actives have a fitted effect of over 55% in size. The settings on record: DT40 Tdp1-/- hTDP1 cells, no CPT, ATP luminescence, 48 h; activity change, negative = growth inhibition: at 46.2 µM (top of the series). The procedure, abridged: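 Growth of hTDP1-complemented DT40 Tdp1-knockout cells is measured by ATP luminescence after at least 48 hr compound exposure at 37 °C, with DMSO substituting for the 20 nM CPT used in the parallel screen.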
In the case of `CCCSC1=C(C#N)C(c2ccccc2C)C(C(=O)OC)C(=O)N1` (stereo unspecified), the Potency result is “inactive”.

`CCCCOc1ccc(C(=O)NO)cc1`: the Potency is 15.8 µM (active).

Take `CC1=NNC(=O)C1Cc1c(Cl)cccc1Cl` (stereo unspecified): the Potency entry is “inactive”.

Consider `CCOC(=O)C1=C(O)/C(=C/c2ccc(OCC(=O)Nc3ccc(C)cc3)cc2)N=C1C`, for which the Potency entry was “inactive”.

For the compound `COc1ccc(NC(=S)Nc2ccc(S(N)(=O)=O)cc2)c(C)c1`, the Potency result was “inactive”.

On to `Nc1nc(NC(=O)/C=C/c2ccccc2)nn1-c1ccccc1`, for which the Potency entry was “inactive”.

Take `COc1ccc(OC)c(-c2csc(NC(=O)COC(=O)C3CC3)n2)c1`: the Potency result was “inactive”.

For the compound `Cc1ccc(O)c(/C=N/NC(=O)COc2ccc3c(C)cc(=O)oc3c2)c1`, the Potency was 16.4 µM (active).

Regarding `CCOC(=O)CNC(=O)CSc1ccc2nnc(-c3cccnc3)n2n1`, the Potency entry is “inactive”.

Turning to `CCOC(=O)N1CCN(S(=O)(=O)c2ccc3c(c2)C(C)C(=O)N3)CC1` (stereo unspecified), the Potency entry is “inactive”.

On to `CCOc1ccc(OCC(=O)OC(C)C(=O)NC2CCCCC2C)cc1` (stereo unspecified), for which the Potency entry was “inactive”.

Consider `O=C(COC(=O)c1cccc(Cl)c1)NC1CCCCCCC1`, for which the Potency entry is “inactive”.

With `O=C(NCc1ccccc1)[C@H]1C[C@@H]1[C@H](NP(=O)(c1ccccc1)c1ccccc1)c1ccccc1`, the Potency was 20.6 µM (active).

Take `c1csc(-c2nnc(COc3ncnc4sccc34)o2)c1`: the Potency result is “inactive”.

`O=C(Nc1ccccc1Cl)c1ccccc1S(=O)(=O)c1ccccc1[N+](=O)[O-]`: the Potency result was “inactive”.

`COc1cc(OC)cc(C(=O)NCC(=O)OCC(=O)NC(C)CCc2ccccc2)c1` (stereo unspecified): the Potency result was “inactive”.

With `O=c1cnnc(Nc2ccccc2F)[nH]1`, the Potency entry was “inactive”.

`COc1cc(/C=N/Nc2nc3ccccc3s2)ccc1O`: the Potency is 1.3 µM (active).

For the compound `COC(=O)c1ccccc1NC(=O)CN(Cc1ccccc1)S(C)(=O)=O`, the Potency entry was “inactive”.

For the compound `COc1ccc(NC(=O)c2cnc(Nc3ccc(C)c(Cl)c3)c3ccccc23)cc1OC`, the Potency entry is “inactive”.

For `O=C1c2ccccc2C(O)N1Cc1ccccc1` (stereo unspecified), the Potency entry was “inactive”.

As for `NNC(=O)c1nnn(-c2nonc2N)c1CN1CCCC1`, the Potency entry was “inactive”.

For `Cc1cc(C)c(C(=O)CSc2nc(C)cc(=O)[nH]2)c(C)c1`, the Potency entry is “inactive”.

On to `CC(C)CCN1CCN(C/C=C/c2ccco2)CC1CCO` (stereo unspecified), for which the Potency entry was “inactive”.

As for `CCOC(=O)C1=C(c2ccccc2)NC(=O)NC1c1cc(OCC)c(O)c([N+](=O)[O-])c1` (stereo unspecified), the Potency entry was “inactive”.

Consider `CCN(CC)c1ccc(NC(=O)C2CCC(CNc3c(N4CCCC4)c(=O)c3=O)CC2)c(C)c1` (stereo unspecified), for which the Potency was 14.6 µM (active).

With `COc1ccc(C2NC(=O)N(C)C3=C2C(=O)N(c2ccc(C(=O)O)cc2)C3)cc1` (stereo unspecified), the Potency entry is “inactive”.

On to `COC(=O)[C@H](CC(C)C)NC(=O)N1CCCCC1C` (stereo partly specified), for which the Potency entry was “inactive”.

Regarding `O=C(Oc1cccnc1)c1cc2ccccc2oc1=O`, the Potency result is “inactive”.

Consider `COc1cc2c(cc1OC)C(Nc1ccc(S(N)(=O)=O)cc1)=NC(C)(C)C2`, for which the Potency entry is “inactive”.

As for `Nc1ccc(C(=O)N2CCN(S(=O)(=O)c3ccc(Cl)cc3)CC2)cc1[N+](=O)[O-]`, the Potency result is “inactive”.

On to `COc1ccc(CCNC(=O)CSc2nc3[nH]ncc3c(=O)n2-c2cccc(C(F)(F)F)c2)cc1OC`, for which the Potency entry was “inactive”.

Turning to `COc1cc(NC(=O)COC(=O)c2cnc(C)cn2)c(C)cc1[N+](=O)[O-]`, the Potency result was “inactive”.

For `CC1=C(C(=O)N(C)C)CC(CC(=O)NCCc2ccccn2)C(=O)N1CCC1=CCCCC1` (stereo unspecified), the Potency entry is “inactive”.

Take `Nc1c(N(CCO)C(=O)C2CCCCC2)c(=O)[nH]c(=O)n1Cc1ccccc1`: the Potency entry is “inactive”.

Turning to `O=C(CN(C(=O)c1nsc(Cl)c1Cl)c1cccc(F)c1)NC1CCCC1`, the Potency result is “inactive”.

Turning to `Cc1nnc(Nc2ccccc2F)s1`, the Potency result was “inactive”.

As for `OC1CN=C2Sc3ccccc3N2C1` (stereo unspecified), the Potency result was “inactive”.

On to `CN(C)C(=O)c1ccc(-c2cncnc2NC2CCNCC2)cc1`, for which the Potency entry is “inactive”.

As to `Cc1c(C(=O)Nc2cccc(-c3nnc4n3CCCCC4)c2)oc2ccccc12`, the Potency is 16.4 µM (active).

For the compound `COc1ccc(-c2[nH]nc(-c3ccccc3)c2-c2nc3ccccc3[nH]2)cc1`, the Potency result was “inactive”.

Take `CCc1nc(-c2cc(S(=O)(=O)N3CCN(c4ccc(OC)cc4)CC3)ccc2OC)no1`: the Potency entry was “inactive”.

On to `CC(C)Oc1ccc(C(=O)Nc2cc(=O)n(C)c(=O)n2C)cc1`, for which the Potency entry was “inactive”.

As to `Cc1ccc(S(=O)(=O)N(Cc2nc(-c3ccc(Cl)cc3)no2)C2CCCCC2)cc1`, the Potency is 16.4 µM (active).

Take `COc1ccc(CCNC(=O)CC2SC(=Nc3cc(C)cc(C)c3)NC2=O)cc1OC` (stereo unspecified): the Potency result is “inactive”.

As to `O=C(NC(Cc1ccccc1)C(=O)N1CCCC(C(F)(F)F)C1)c1ccccc1` (stereo unspecified), the Potency result is “inactive”.

As for `COc1cc(C(=O)N/C(=C\c2cn(C)c3ccccc23)C(=O)N2CCOCC2)cc(OC)c1OC`, the Potency result was “inactive”.

Take `Cc1ccc(C)n1-c1nnc(N2CCC(C(=O)NCc3ccccc3Cl)CC2)s1`: the Potency was 18.4 µM (active).

In the case of `COc1ccc(C(=O)Nc2cccnc2)cc1C(=O)Nc1cccnc1`, the Potency entry is “inactive”.

As for `CCCCSc1nnc(-c2ccc(NC(=O)CC)cc2)n1C`, the Potency entry was “inactive”.

Consider `N#Cc1c(N)nc2c3c(sc(=N)c2c1N)NC(=O)CC3c1ccccc1Cl` (stereo unspecified), for which the Potency is 13 µM (active).

As to `Nc1nnc(SCC(=O)NCC(=O)Nc2ccc(F)c(F)c2F)s1`, the Potency result is “inactive”.

In the case of `CCCCNC(=O)C1CCCNC1=O` (stereo unspecified), the Potency entry is “inactive”.

On to `CN(C)CCOC(=O)C(c1ccccc1)C1(O)CCCC1` (stereo unspecified), for which the Potency result was “inactive”.

Consider `Cc1ccc(C(=O)COC(=O)CCN2C(=O)C3C4CC(C(Br)C4Br)C3C2=O)cc1` (stereo unspecified), for which the Potency result was “inactive”.

As for `COC(=O)CSc1ccc2nnc(CCNS(=O)(=O)c3ccc(C)cc3)n2n1`, the Potency entry is “inactive”.

For `CCNC(=O)CC1C(=O)N(c2ccc(F)cc2)C(=O)N1CCc1sccc1C` (stereo unspecified), the Potency result was “inactive”.

As to `C[C@H](NC(=O)c1nc[nH]c1C(=O)NCC(=O)OC(C)(C)C)C(=O)OCc1ccccc1`, the Potency result was “inactive”.

Consider `COc1cccc(NC(=O)NCc2ccc(F)cc2)c1`, for which the Potency entry was “inactive”.

In the case of `CS(=O)c1ccc(/C=C2\C=Cc3ccccc32)cc1` (stereo unspecified), the Potency is 20 µM (active).

As to `Cc1c(NC(=O)C(C)OC(=O)c2ccccc2O)c(=O)n(-c2ccccc2)n1C` (stereo unspecified), the Potency entry was “inactive”.

Turning to `COc1ccccc1NC(=O)CN1CCN(S(=O)(=O)c2ccc(Br)cc2)CC1`, the Potency entry was “inactive”.

In the case of `COc1ccc(S(=O)(=O)NCCc2c[nH]c3ccccc23)cc1OC`, the Potency entry is “inactive”.

As to `C=CCNc1nc(C)nc(OC)n1`, the Potency entry was “inactive”.

As to `Cn1c(C(=O)NCCN2CCc3ccccc3C2)cc2c(=O)[nH]c3ccccc3c21`, the Potency is 16.4 µM (active).

`Cn1c(=O)c2c(nc(SCC(=O)Nc3ccc(F)cc3)n2Cc2ccccc2)n(C)c1=O`: the Potency is 4.61 µM (active).

Regarding `O=C(NNc1cc(Cl)ccc1Cl)c1cccnc1Cl`, the Potency result is “inactive”.

Turning to `COc1ccc(-c2cn3nc(N4CCC(C(=O)Nc5cccc(C)c5C)CC4)sc3n2)cc1`, the Potency was 11.6 µM (active).

As to `CCOC(=O)C1CCN(C(=O)Cc2c(C(=O)O)[nH]c3ccccc23)CC1`, the Potency result was “inactive”.

For `COc1ccc(NC(=O)c2cc(-c3cc(OC)c(OC)c(OC)c3)nc3ccccc23)c(OC)c1`, the Potency was 8.2 µM (active).

Turning to `Cc1c(NC(=O)Nc2ccc(F)c(Cl)c2)c(=O)n(-c2ccccc2)n1C`, the Potency entry is “inactive”.

Regarding `O=C(CCn1c(=O)oc2ccccc21)Nc1ccon1`, the Potency result is “inactive”.

As to `CCOc1cc(/C=C2/C(=N)N3OC(C)=CC3=NC2=O)ccc1OC`, the Potency entry is “inactive”.

For the compound `CN(C)/N=C/c1cn(-c2ccccc2)nc1-c1cccnc1`, the Potency entry was “inactive”.

Regarding `Cc1ccc(-n2ncc3c(=O)n(Cc4cccc(C(F)(F)F)c4)cnc32)cc1C`, the Potency entry was “inactive”.

For the compound `COc1ccc(NC(=O)CNC(=O)Cn2ccc3ccccc3c2=O)c(OC)c1`, the Potency result was “inactive”.

In the case of `Cn1nnnc1SCC(=O)Nc1nc2ccccc2s1`, the Potency entry was “inactive”.

As for `O=C(c1ccc[nH]c1=S)N1CCN(S(=O)(=O)c2ccc(Br)cc2Cl)CC1`, the Potency entry is “inactive”.

Regarding `COc1ccc([N+](=O)[O-])cc1NC(=O)CC1SC(=Nc2cccc(C)c2C)N(/N=C(\C)c2ccc(C)cc2)C1=O` (stereo unspecified), the Potency result is “inactive”.

`CCCOC(=O)c1[nH]c2c(c1C)C(=O)CC(c1cc(OC)c(OC)c(OC)c1)C2` (stereo unspecified): the Potency was 4.61 µM (active).

In the case of `O=C1c2ccccc2C(=O)N1c1ccccc1S(=O)C(F)(F)F` (stereo unspecified), the Potency result was “inactive”.

For `CN(C)/C=C(/C(=O)c1ccccc1)S(=O)(=O)c1ccc(Cl)cc1`, the Potency result is “inactive”.

As to `COC(=O)C1(C)NC(c2ccc(C)cc2)C2C(=O)N(c3ccc(F)cc3)C(=O)C21` (stereo unspecified), the Potency result was “inactive”.

With `Cn1c(Cc2cccs2)nnc1SCC(=O)Nc1ccccc1`, the Potency entry is “inactive”.

For the compound `O=C(CSc1ncn[nH]1)Nc1nc2c(F)c(F)c(F)cc2s1`, the Potency entry was “inactive”.

In the case of `CCc1cccc(C)c1NS(=O)(=O)c1ccc(-c2cc(C)no2)s1`, the Potency was 0.517 µM (active).

Take `O=C(NCCN1CCN(Cc2ccccc2)CC1)c1cc2c(=O)[nH]c3ccccc3c2s1`: the Potency is 25.9 µM (active).

Consider `NC(=O)C1CC(=O)N(c2ccc(OCC(=O)NCc3ccccc3)cc2)C1` (stereo unspecified), for which the Potency result is “inactive”.

As to `CCN1CN(Cc2ccccc2)CNC1=S`, the Potency entry is “inactive”.

As to `COC(C[C@@H]1O[C@@H]1C(=O)[C@H](C)OCc1ccccc1)OC`, the Potency result was “inactive”.

In the case of `CCc1ccc(NC(=O)c2sc3nc4c(cc3c2N)CN(CC)CC4)cc1`, the Potency was 18.4 µM (active).

On to `O=C(CCc1ccccc1)NCc1ccc2c(c1)CCN2C(=O)c1ccccc1`, for which the Potency was 20.6 µM (active).

Take `COc1cccc(CCNC(=O)c2cccc(NC(=O)C3=C(C)OCCS3)c2)c1`: the Potency entry was “inactive”.

In the case of `O=C1CC(c2ccccc2)C(c2ccccc2)=NN1` (stereo unspecified), the Potency result is “inactive”.

For `CCOC(=O)c1cc(-c2sc(NC(=O)c3ccccc3)nc2C)n(-c2ccc(Br)cc2)n1`, the Potency was 25.9 µM (active).

With `Cc1c(NC(=O)c2cccnc2)c(=O)n(-c2ccccc2)n1C`, the Potency result was “inactive”.

Consider `Nc1ncnc2nnsc12`, for which the Potency result is “inactive”.

As to `COc1ccc(C(=O)Nc2c(Cl)cc(Cl)cc2C(=O)N2CCC(C)CC2)cc1`, the Potency entry was “inactive”.

For `CC1CCN(C(=O)c2ccccc2NC(=O)Cc2ccccc2)CC1`, the Potency entry is “inactive”.

Take `COCCNC(=O)C(c1ccc(O)cc1)N(C(=O)CCC(=O)Nc1nccs1)c1ccc(C)cc1` (stereo unspecified): the Potency entry is “inactive”.

For the compound `N=c1c2c3c(sc2ncn1N)CCCCC3`, the Potency entry is “inactive”.

With `O=C(NNC(=O)c1cccnc1)Nc1ccccc1`, the Potency result was “inactive”.

Turning to `CCN(CC)S(=O)(=O)c1ccc(NC(=O)c2cccnc2Cl)c(NC(=O)c2cccnc2Cl)c1`, the Potency entry was “inactive”.

As for `COCCCn1c(=O)/c(=C/c2ccccc2OC(C)C)s/c1=C(\C#N)C(=O)Nc1ccc(C(=O)O)cc1`, the Potency is 20.6 µM (active).

As to `CCn1c(SCC(=O)NCc2ccco2)nnc1-c1ccc(N)cc1`, the Potency entry is “inactive”.

As to `CCN(CC)C(=O)c1ccc(O)c(OC)c1`, the Potency result is “inactive”.
